Measurements reported in PubChem BioAssay (NCI).
Values joined by “and” are separate entries in the source; they are usually repeats but may differ in a detail not shown here. Identical values can stand only once. About 83,000 compounds went through this panel and 20% of them were active in at least one assay; those are over-represented in the sample as a whole.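 Plates (96-well) were seeded with cells, treated with compound at one concentration, and incubated for 48 hours before percent growth was determined.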 Active and inactive are the calls of the source. Rule for the calls: active = growth percent below 10; inactive = the rest.

What follows are compounds tested on MDA-MB-468 breast (assay: NCI-60 one-dose screen, 48 h (100 = growth as untreated, 0 = no growth, -100 = all killed)). Details: 10 µM unless noted.
In the case of `Cc1ccc(NC(=S)/N=c2/n(-c3ccccc3)nc3n2CCN3C2=NCCN2)cc1`, the growth is reported as 104% (inactive). For `COc1cc(N=C2C(=O)N(Cc3ccccc3)c3ccccc32)cc(OC)c1OC`, the growth was 103% (inactive). With `CC(=O)c1cc2c(N)c(C(=O)Nc3cccc(F)c3C)sc2nc1C` the growth was 54.2% (inactive). With `CC(C)(C)c1cc(C(C)(C)C)cc(S(=O)(=O)Nc2cc3ccccc3cc2C(=O)NCCN)c1` the growth was -69.6% (active). With `C=C1C(=O)O[C@H]2[C@H]1CC/C(COC(=O)NCCc1cccc(OC)c1)=C\CC[C@@]1(C)O[C@@H]21` the growth was 18.9% (inactive). With `CCCOc1ccc(/C=N/Nc2cc(C)nc3ccc(Cl)cc23)cc1` the growth was 8.78% (active). In the case of `COC(=O)C[C@@H]1CC=CC(=O)/C1=C(O)/C=C/c1ccccc1`, the growth is reported as -85.5% (active). For `CC1=NN2C(=NC3=C(CCC/C3=C\c3ccc(Cl)cc3)C2c2ccc(Cl)cc2)S1` (stereo not given), the growth was 95.6% (inactive). For `COc1cc2nc(NC3CCC3)nc(NC3CCN(C(C)C)CC3)c2cc1OC`, the growth was 16.5% (inactive). With `Cc1ccc(C(=O)c2ccc(CC(=O)N/N=C/c3ccccc3O)n2C)cc1` the growth was 81.1% (inactive). For `CCOc1ccc([C@@H]2[C@@H](Oc3ccccc3)C(=O)N2c2cc(OC)c(OC)c(OC)c2)cc1`, the growth was 29.4% (inactive). `C=C(c1ccc(C(=O)O)c(F)c1)c1cc2c(cc1C)C(C)(C)CCC2(C)C` was tested, and the growth was 97.6% (inactive). In the case of `CCCCCCNC(=O)Oc1ccc(/C(=C(/C)c2ccc(OC)cc2)c2ccc(OCCN3CCCCCC3)cc2)cc1`, the growth is reported as 1.03% (active). In the case of `CCOC(=O)/C(=C(\C)N)C1CC(=O)NC1=O` (stereo not given), the growth is reported as 92.3% (inactive). For `COc1cc(C2NC(=O)c3ccccc3N2)ccc1OCCCCCOc1c(OC)cc(C2=NOC(c3cc(OC)c(OC)c(OC)c3)C2)cc1OC` (stereo not given), the growth was 9.53% (active). `COc1ccc2nc(-c3ccccc3)cc(C(C)=O)c2c1` was tested, and the growth was 68% (inactive). `COc1ccc(Sc2[nH]c(C(C)=O)c3ccccc23)cc1` was tested, and the growth was -6.04% (active). With `Nc1nc(N)c2c(n1)NC(c1ccc(Cl)cc1)CC(c1ccc(Nc3nc(NCCO)nc(N4CCOCC4)n3)cc1)=N2` (stereo not given) the growth was 73.7% (inactive). In the case of `CC(C)(C)[Si](C)(C)OC1[C@@H](O[Si](C)(C)C(C)(C)C)[C@@H](CNC(=O)NC(=O)NC(=O)CI)O[C@H]1n1cnc2c(NC(=O)Nc3ccccc3)ncnc21` (stereo not given in full), the growth is reported as 75.5% (inactive). With `NS(=O)(=O)Oc1ccc(NC(=O)C2CCCCCC2)cc1` the growth was 109% (inactive). With `COc1cc2c(cc1NC(=O)C(F)(F)F)-c1ccc(NC(=O)C(F)(F)F)cc1C2` the growth was 58% (inactive). In the case of `ClCC1(Cn2cnc3c(Cl)nc(Cl)nc32)COC1`, the growth is reported as 19.4% (inactive). With `COc1ccc(C2=Nc3c(C)nn(-c4ccccc4)c3NC(c3ccc(Oc4ccnc5cc(Cl)ccc45)c(OC)c3)C2)cc1` (stereo not given) the growth was 80.3% (inactive). `Cc1ccc(S(=O)(=O)c2c(COC(=O)c3cccc(C)c3)c(-c3ccccc3)nn2C)cc1` was tested, and the growth was -83.9% (active). For `Cc1ccc(Sc2oc(-c3ccc(C)cc3)nc2[P+](c2ccccc2)(c2ccccc2)c2ccccc2)cc1`, the growth was -36.5% (active). With `Oc1[nH]c2ccc(Cl)cc2c1N=Nc1nc(N=Nc2c(O)[nH]c3ccc(Cl)cc23)nc(N2CCOCC2)n1` the growth was 23.6% (inactive). `COc1ccc(CCN2COc3c([C@@H](C)CCC=C(C)C)ccc(C)c3C2)cc1OC` was tested, and the growth was 26.8% (inactive). With `CNC(=O)c1cc(Oc2ccc3c(c2)sc2nc(-c4ccc(NC(=O)Nc5ccc(Cl)c(C(F)(F)F)c5)cc4)cn23)ccn1` the growth was 93.9% (inactive). In the case of `Fc1cc(C(F)(F)F)ccc1-c1cncnc1NC1CCCCCC1`, the growth is reported as 82.4% (inactive). With `COc1ccc2c(c1)C(c1cc(OC)c3c(c1)OCO3)C1=C(COC1=O)N2` (stereo not given) the growth was -14.4% (active). With `CCOC(=O)c1c(CN2CCN(C)CC2)nc2ccc(Cl)cc2c1-c1ccccc1` the growth was 63.7% (inactive). `C#C[C@]1(O)CC[C@H]2[C@@H]3CC=C4c5sc(-c6cccc(F)c6)nc5CC[C@]4(C)[C@H]3CC[C@@]21C` was tested, and the growth was 71.1% (inactive). In the case of `Brc1cc(-c2cc(-c3ccc4c(c3)OCCO4)[nH]n2)cs1`, the growth is reported as 12% (inactive). For `COc1ccc2c(c1)OC13Oc4cc(OC)ccc4C=C1CCCC3=C2`, the growth was 56.3% (inactive). In the case of `COc1nc2c(cc1S(=O)(=O)c1ccccc1)CCc1c-2cnn1-c1ccccc1`, the growth is reported as 45.3% (inactive). `CN1CCN(c2ccc(Nc3nc(NCCNS(=O)(=O)c4ccccc4)c4sccc4n3)cc2)CC1` was tested, and the growth was 90.5% (inactive). With `COc1ccc(-c2cnnn2-c2nonc2-n2cccc2)cc1OC` the growth was 40.1% (inactive). For `CCCOc1cc2ccccc2cc1C(=O)Nc1nc(N)c2c(ccc3nccc32)[nH]1`, the growth was -64.7% (active). `C#CC#CC#CC#CC#CC#CC#CC#CC[C@H]1OC[C@H](COC(=O)O[C@@H](C(=O)O[C@H]2C[C@@]3(O)[C@@H](OC(=O)c4ccccc4)[C@@H]4[C@]5(OC(C)=O)CO[C@@H]5C[C@H](O)[C@@]4(C)C(=O)[C@H](OC(C)=O)C(=C2C)C3(C)C)[C@@H](NC(=O)c2ccccc2)c2ccccc2)O1` was tested, and the growth was 19.3% (inactive). In the case of `ClC/C=C/CSc1ncnc2nc[nH]c12`, the growth is reported as 103% (inactive) and 127% (inactive).
